Sm TGR block – blocks Schistosoma mansoni thioredoxin glutathione reductase. Q962Y6. purified TGR, DTNB reduction, TNB absorbance 405 nm. Potency, µM (series often up to 114 µM), for inactives: at the top dose activity change, negative = inhibition, hits mostly inhibitors. 360,000 compounds, 3% hits; further: potency means the concentration at half of the fitted maximal effect; nearly all actives have a fitted effect of over 60% in size
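First, TGR (20 nM dispensed) and NADPH were mixed with compound. Second, a 15 min room-temperature incubation followed. Third, further NADPH and then DTNB were added to start the reaction. Finally, TNB absorbance was monitored kinetically.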
RE007 growth inh – less growth of the S. pombe RE007 Vpr strain; Potency, µM (series often up to 92.2 µM), for inactives: at the highest dose activity change, negative = less growth, actives largely listed as inhibitors; S. pombe RE007 Vpr strain, BacTiter-Glo ATP luminescence, 24 h; 360,000 compounds, 0.21% hits; active means well fitted falling curve with a large enough effect; inconclusive means small, poorly fitted or top-dose-only effect; inactive means no such curve, though single readings can be large or run the other way; further: potency means the concentration at half of the fitted maximal effect; nearly all actives have a fitted effect of over 50% in size
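Fission yeast RE007 carrying one integrated HIV-1 vpr copy, seeded at OD 0.01 in PMG+AL medium with 23 nL pinned compound. Grown 24 h at 30 degrees; viability read by BacTiter-Glo luminescence after 5 min.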
FMDV antiviral – foot and mouth disease virus antiviral activity. FMDV antiviral cell-based qHTS. Potency, µM (top dose mostly 57.9 µM), for the others: at the top dose activity change, negative = inhibition, usual class: inhibitors. 410,000 compounds, 1.2% hits. AID 1159524; calls by dose curve; tested in HEK293T cells; further: read-out not given here; potency means the concentration at half of the fitted maximal effect; nearly all actives have a fitted effect of over 45% in size
Giardia FBPA inh – Giardia lamblia aldolase inhibition; A8B2U2; purified Giardia FBPA; Potency, µM (top dose mostly 59.6 µM), for inactives: at the top dose activity, negative = inhibition, hits mostly inhibitors; 290,000 compounds, 0.71% hits; further: potency means the concentration at half of the fitted maximal effect; nearly all actives have a fitted effect of over 55% in size
Target sequence (A8B2U2 whole entry, looked up): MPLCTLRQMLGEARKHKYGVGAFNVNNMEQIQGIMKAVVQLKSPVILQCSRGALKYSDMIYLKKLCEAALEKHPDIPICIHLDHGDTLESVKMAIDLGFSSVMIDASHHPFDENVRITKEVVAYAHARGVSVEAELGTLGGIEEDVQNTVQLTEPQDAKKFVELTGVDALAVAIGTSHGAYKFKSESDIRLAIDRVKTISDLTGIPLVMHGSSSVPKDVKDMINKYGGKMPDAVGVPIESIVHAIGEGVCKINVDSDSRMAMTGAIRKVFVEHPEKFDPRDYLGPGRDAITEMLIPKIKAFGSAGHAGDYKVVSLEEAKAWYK
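40 nM FBPA preincubated 10 min at RT with compound (up to 57.5 uM final), then substrate plus GAPDH/TPI/NAD/arsenate coupling and diaphorase/resazurin added. Fluorescence read after 20 min at RT, 525/598 nm.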
TbPYK inhibitor – T. brucei pyruvate kinase inhibition | 410,000 compounds, 0.12% hits | Q57TT1 | AID 624173 | TbPYK enzyme, Kinase-Glo Plus ATP luminescence, 45 min | Potency, µM (titrated, usually from 76.8 µM), inactives show top-dose activity, negative = inhibition, hits mostly inhibitors; further: potency means the concentration at half of the fitted maximal effect; nearly all actives have a fitted effect of over 50% in size
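T. brucei PYK with substrate was exposed to pin-transferred compounds across a concentration series, then started with 130 uM ADP (final). After 45 min at room temperature, Kinase-Glo Plus luminescence was read, normalized and curve-fitted.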
HCMV antiviral – human cytomegalovirus inhibition | HFF cells, HCMV-luciferase reporter, 72 h; stronger effect = lower value | activity change, negative = inhibition, % at 57.5 µM | 410,000 compounds, 4.5% hits | AID 1259415; in the data active means activity change below about -60%; inconclusive means no clear call, values can overlap the other calls; inactive means above about -39%
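Two compound doses tested in HFFs infected with HCMV-luciferase, MOI 1 PFU/cell, 72 h at 37C. Lysate luminescence read with OneGlo; data normalized against buffer-only and 10uM Salinomycin inhibitor controls.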
* hit, by the source's call; ? = inconclusive; . = not tested or not shown; [ ] = remark or other dose. A selection: hits, their analogues and other compounds. The true share with any hit is near 7.7%. Unless noted, the call rests on the fitted dose curve; in most records, active means well fitted curve in the direction sought with a large enough effect; inconclusive means small, poorly fitted or top-dose-only effect, or another doubt; inactive means no such curve, though single readings can be large; an effect the other way counts as inactive or inconclusive. On the % scale 0 is the no-effect control and ±100 the full control effect.

SMILES | Sm TGR block | RE007 growth inh | FMDV antiviral | Giardia FBPA inh | TbPYK inhibitor | HCMV antiviral
COc1ccc(C2CC(c3ccccc3)Oc3c(C)ccc(C(C)C)c32)cc1 (configuration not stated) | . | . | . | 0% | . | .
CCN(CCO)C1CC(=O)N(c2ccccc2C)C1=O (configuration not stated) | 6.3µM* | 22µM* | -5% | -14% | -6% | .
Nc1nc(-c2ccco2)nn1S(=O)(=O)c1ccccc1 | ? | 0% | 10% | 0% | 8% | 2
COc1ccc(C(=O)Nc2cccc(C(=O)OCc3cc(=O)n4nc(C5CC5)sc4n3)c2)cc1 | -10% | . | 26% | . | -3% | 89
CCCCC/C=C\C\C=C/C=C/C=C/[C@@H](O)[C@@H](O)CCCC(=O)O | . | . | . | 2% | . | .
COc1cccc(-c2noc(CCCC(=O)NCc3ccco3)n2)c1 | 45µM* | . | 5% | . | -2% | 39
CCc1nnc(NC(=O)C2CC(=O)N(CCc3ccc(F)cc3)C2)s1 (configuration not stated) | -2% | 8% | 2% | 2% | 0% | -64*
COc1ccccc1NC(=O)CSc1nnc(NC(=O)Nc2ccc(C)cc2)s1 | -6% | . | -8% | . | -8% | -86*
CN1CCc2nc(SCC(=O)Nc3ccc(F)cc3)c(C#N)cc2C1 | 28µM* | . | . | -20% | . | .
Cc1cc(C)c(S(=O)(=O)NCCSCc2ccco2)c(C)c1 | 13µM* | -2% | 43% | . | -5% | -4
CC(C)OC(=O)[C@@H]1CC[C@H](C)[C@@H](CCC[C@@H]2C[C@@H](O)C[C@H](CC#N)O2)O1 | . | . | . | 4% | . | .
CCOc1cccc(C(=O)Nc2nc(-c3ccc(S(=O)(=O)N4CCOCC4)cc3)cs2)c1 | 11% | 15% | 18µM* | -4% | 0% | -13
Cc1n[nH]c(C)c1S(=O)(=O)N1CCCC(C(=O)Nc2ccc(Cl)cc2)C1 (configuration not stated) | 5% | . | 0% | . | -5% | ?
CCC(C(=O)OC)n1cnc2c(cnn2-c2ccc(F)cc2)c1=O (configuration not stated) | -1% | . | -22% | . | -1% | 12
CCCn1c(NC(=O)c2cccc(C)c2C)nc2ccccc21 | 0% | ? | 35% | ? | 2% | .
Cc1noc(C)c1C(=O)N1CCC[C@@]2(CCN(c3cccc(-c4ccccc4)c3)C2)C1 | . | . | ? | -11% | 2% | .
COc1ccc(NC(NC(=O)c2cccnc2)C(Cl)(Cl)Cl)cc1 (configuration not stated) | -17% | 6% | 21% | -8% | -4% | -85*
COc1ccc(CCN2C(=O)c3[nH]nc(-c4ccccc4O)c3C2c2cccc(OC)c2)cc1 (configuration not stated) | 2% | . | -12% | . | 4% | -71*
Cc1cc(N2CCC(C(=O)N3CCN(c4cccc(C)c4C)CC3)CC2)n2ncnc2n1 | 2% | 10% | -16% | ? | -4% | -89*
COc1ccc(C(=O)N(Cc2ccco2)Cc2cc3cc(C)ccc3[nH]c2=O)cc1OC | . | 16% | -30% | . | -12% | 30
CC(C)Cc1ccc(S(=O)(=O)N2CCC(c3ccncc3)CC2)cc1 | 9% | . | ? | . | -4% | ?
O=C(Nc1ccc(-n2cccn2)cc1)C1CCCCN1Cc1cccc2c1OCO2 (configuration not stated) | 2% | -27% | -16% | 8% | -1% | -68*
Cn1nccc1C(=O)NCc1ccc2c(c1)CCN2C(=O)c1ccc(F)cc1 | 1% | . | -14% | . | -2% | -1
Cc1ccc(S(=O)(=O)N(C)c2c(C)ccc(S(=O)(=O)N3CCN(C=O)CC3)c2C)cc1 | -3% | -12% | -4% | 9% | -5% | -90*
COC(=O)NC1C=CCCC1C(C)=O (configuration not stated) | . | . | . | -3% | . | .
COc1cccc(N2CCN(C3CC(=O)N(c4ccc(Cl)c(Cl)c4)C3=O)CC2)c1 (configuration not stated) | ? | 35µM* | ? | -6% | 1% | 18
O=C1C=C[C@@H](O)[C@H]2[C@@H]3C(=O)N(C4CCCCC4)C(=O)[C@@H]3CC[C@H]12 | . | . | . | 0%[12.9 µM] | . | .
COc1ccc2[nH]cc(CCN=C(NC(=O)c3ccccc3F)Nc3nc(C)cc(C)n3)c2c1 | 7% | . | -12% | . | -11% | -66*

Source: PubChem
